We go through seven molecules from PubChem BioAssay (NCI).

SMILES strings stand for the structures. About 83,000 compounds went through this panel and 20% of them were active in at least one assay; those are over-represented in the sample as a whole.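 96-well plates, one dose, 48 hours. Percent growth reported; active if below 10.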 Unmarked numbers belong to inactive results. Calls of active or inactive are those of the source.

Among the test systems are NCI-H23 lung; NCI-H226 lung; NCI-H322M lung; HOP-62 NSCLC; NCI-H460 lung; HOP-92 NSCLC; NCI-H522 lung; A549/ATCC NSCLC; 786-0 renal; COLO 205 colon; DU-145 prostate; K-562 leukemia; MALME-3M melanoma; MDA-MB-231 breast; RXF 393 renal; SF-268 CNS; SF-295 CNS; SF-539 CNS; UACC-257 melanoma; M14 melanoma.
Holding throughout (test): NCI-60 one-dose screen, 48 h (100 = growth as untreated, 0 = no growth, -100 = all killed)
What all share (settings): 10 µM unless noted

`COc1ccc(NC(=O)Cn2c(/C=C/c3cccc(Br)c3)nc3ccccc3c2=O)cc1`: the growth was 59.3% with NCI-H23 lung; 6.61% (active) in the test on NCI-H226 lung; 58.1% with NCI-H322M lung; 2.11% (active) in the test on HOP-62 NSCLC; 32% in the test on NCI-H460 lung; 11% in the test with HOP-92 NSCLC. Further, the growth is 42.6% in the test with NCI-H522 lung; 16.5% in the test with A549/ATCC NSCLC; -44.4% (active) in the test on 786-0 renal; 70.4% with COLO 205 colon; 79.1% in the test on DU-145 prostate; 86.3% in the test with K-562 leukemia. In addition, the growth in the test with MALME-3M melanoma is 48.7%; in the test on MDA-MB-231 breast, -38.4% (active); in the test on RXF 393 renal it was -16.3% (active); with SF-268 CNS, 65.2%; in the test with SF-295 CNS it was 48.9%; in the test with SF-539 CNS, -23.4% (active). Besides, the growth was 71.1% with UACC-257 melanoma and 50.2% with M14 melanoma.

Turning to `Clc1ccccc1Nc1nnc(-c2c[nH]c3ccccc23)o1`, the growth in the test on NCI-H23 lung is 22.2%; in the test with NCI-H226 lung it was 43.9%; in the test on NCI-H322M lung, 47.1%; in the test on HOP-62 NSCLC it was 27.2%; with NCI-H460 lung, 16%; with HOP-92 NSCLC, 43.9%. For the same molecule, the growth is -25.1% (active) in the test with NCI-H522 lung; 22.1% in the test on A549/ATCC NSCLC; 36% with 786-0 renal; -33.6% (active) with COLO 205 colon; 21.5% with DU-145 prostate; 6.76% (active) with K-562 leukemia. Further, the growth in the test on MALME-3M melanoma was 41.9%; with MDA-MB-231 breast, 16%; in the test on RXF 393 renal it was -5.74% (active); in the test with SF-268 CNS, 48.5%; in the test with SF-295 CNS it was 9.04% (active); with SF-539 CNS, -43.6% (active). Also, the growth in the test with UACC-257 melanoma is 65%; in the test with M14 melanoma it was 22.8%.

As for `Cc1cc(Cl)ccc1NC(=O)Nc1ccc(-c2ccc3c(c2)NC(=O)/C3=C\c2ccc[nH]2)cc1`, the growth was 74.4% in the test on NCI-H23 lung; 107% in the test with NCI-H226 lung; 98.6% with NCI-H322M lung; 99.6% in the test with HOP-62 NSCLC; 66.8% in the test with NCI-H460 lung; 115% with HOP-92 NSCLC. For the same molecule, the growth with NCI-H522 lung is 103%; in the test on A549/ATCC NSCLC, 105%; with 786-0 renal it was 105%; with COLO 205 colon it was 130%; in the test with DU-145 prostate, 96.3%; with K-562 leukemia it was 83.3%. Also, the growth in the test with MALME-3M melanoma was 99.9%; with MDA-MB-231 breast, 108%; with RXF 393 renal it was 122%; in the test on SF-268 CNS it was 109%; in the test on SF-295 CNS it was 105%; in the test on SF-539 CNS it was 91.9%. Further, the growth in the test on UACC-257 melanoma was 117%; with M14 melanoma it was 108%.

Take `COc1cc(CNC(=O)C[C@H](C)CCC=C(C)C)ccc1OCc1cn(-c2ccccc2F)nn1`: the growth with NCI-H23 lung is 68.3%; with NCI-H226 lung, 73.3%; in the test with NCI-H322M lung, 92.7%; with HOP-62 NSCLC, 46.7%; with NCI-H460 lung, 89%; in the test on HOP-92 NSCLC it was 4.63% (active). For the same molecule, the growth was 57.1% with NCI-H522 lung; 80.6% in the test with A549/ATCC NSCLC; 43.6% in the test with 786-0 renal; 112% with COLO 205 colon; 102% with DU-145 prostate; 81.6% in the test on K-562 leukemia. For the same molecule, the growth in the test on MALME-3M melanoma was 78.3%; with MDA-MB-231 breast it was 66.8%; with RXF 393 renal, 38.4%; with SF-268 CNS it was 58.9%; in the test with SF-295 CNS, 45.2%; in the test with SF-539 CNS it was 44.6%. In addition, the growth was 94% in the test on UACC-257 melanoma and 94.8% with M14 melanoma.

As to `Fc1ccccc1CNc1nc(SCCN2CCOCC2)nc2c1cnn2CC(Cl)c1ccc(Br)cc1` (stereo not given), the growth in the test on NCI-H23 lung was 45.1%; in the test with NCI-H226 lung it was 31.8%; in the test with NCI-H322M lung, 75.2%; with HOP-62 NSCLC it was 40%; with NCI-H460 lung, 17%; with HOP-92 NSCLC, 26%. Besides, the growth in the test with NCI-H522 lung is 58.1%; in the test with A549/ATCC NSCLC, 27.7%; with 786-0 renal, 8.8% (active); in the test on COLO 205 colon, -9.47% (active); with DU-145 prostate, 60.5%; with K-562 leukemia, 3.13% (active). In addition, the growth in the test on MALME-3M melanoma is -15.7% (active); in the test on MDA-MB-231 breast it was 12.6%; in the test with RXF 393 renal, -13.9% (active); with SF-268 CNS, 41.4%; in the test with SF-295 CNS it was -3.31% (active); in the test with SF-539 CNS, -3.45% (active). The growth in the test on UACC-257 melanoma was 8.02% (active); with M14 melanoma it was 29%.

With `COC(=O)CSC1=C(C)C(=O)C(OC)=C(OC)C1=O`, the growth was 94.3% with NCI-H23 lung; 93.1% in the test on NCI-H226 lung; 93.1% in the test with NCI-H322M lung; 85.3% in the test on HOP-62 NSCLC; 96.8% in the test with NCI-H460 lung; 75.5% in the test with HOP-92 NSCLC. The growth in the test on NCI-H522 lung was 72.2%; in the test on A549/ATCC NSCLC, 90.4%; with 786-0 renal, 99.9%; in the test on COLO 205 colon, 102%; in the test with DU-145 prostate it was 103%; in the test on K-562 leukemia, 13.6%. In addition, the growth with MALME-3M melanoma is 89.9%; with MDA-MB-231 breast it was 85.4%; in the test on RXF 393 renal, 105%; in the test with SF-268 CNS it was 100%; with SF-295 CNS, 106%; in the test on SF-539 CNS, 98.1%. For the same molecule, the growth in the test with UACC-257 melanoma is 78.1%; in the test with M14 melanoma it was 91.1%.

On to `C#CCN(C)CCCOc1ccc(N(C)C(=O)c2cc(C(C)C)c(O)cc2O)cc1Cl`, for which the growth in the test with NCI-H23 lung is 12.3%; in the test on NCI-H226 lung, 13.7%; with NCI-H322M lung, 34.8%; with HOP-62 NSCLC, 34.6%; in the test with NCI-H460 lung, -13.3% (active); in the test with HOP-92 NSCLC, -23.9% (active). Further, the growth in the test on NCI-H522 lung is 12.6%; in the test on A549/ATCC NSCLC, 15.9%; in the test with 786-0 renal, 33.5%; with COLO 205 colon, 7.34% (active); with DU-145 prostate, 24.3%; in the test on K-562 leukemia, 3.57% (active). Further, the growth was -27.8% (active) with MALME-3M melanoma; -15.8% (active) with MDA-MB-231 breast; 22.3% in the test on RXF 393 renal; 41.4% with SF-268 CNS; 6.57% (active) in the test on SF-295 CNS; 17.3% in the test with SF-539 CNS. The growth was 9.35% (active) in the test on UACC-257 melanoma and 0.868% (active) in the test on M14 melanoma.
